Screens from PubChem BioAssay.
Compounds with a hit are over-represented: about 13% of the library has one in this group of screens.
LASV entry inh: inhibitors of Lassa virus binding or cell entry. Lassa virus pseudotype entry inhibition, cell reporter. Potency, µM (top dose mostly 37.9 µM), for inactives: at the highest dose activity change, negative = inhibition, hits mostly inhibitors. hit rate 1.2% among 300,000; calls by dose curve; tested in HEK293 cells; note: potency is the fitted concentration of half-maximal effect; % is set by controls: 0 for no effect and ±100 for the full control effect; nearly all actives have a fitted effect of over 50% in size
FMDV antiviral: antivirals against foot and mouth disease virus | FMDV antiviral cell-based qHTS | Potency, µM (doses to about 57.9 µM), inactives show at the highest dose activity change, negative = inhibition, hits mostly inhibitors | hit rate 1.2% among 410,000 | AID 1159524; calls by dose curve; tested in HEK293T cells; note: read-out not given here; potency is the fitted concentration of half-maximal effect; % is set by controls: 0 for no effect and ±100 for the full control effect; nearly all actives have a fitted effect of over 45% in size
HCV inh: inhibitors of hepatitis C virus infection. Huh7.5.1 HCVcc-Cre infection, luciferase reporter, 44 h. Potency, µM (series often up to 41.8 µM), for the others: top-dose activity change, negative = inhibition, actives largely listed as inhibitors. hit rate 3.4% among 340,000; active = well fitted inhibition curve with a large enough effect; inconclusive = small, poorly fitted or top-dose-only effect, or another doubt; inactive = no such curve, though single readings can be large or run the other way; note: potency is the fitted concentration of half-maximal effect; % is set by controls: 0 for no effect and ±100 for the full control effect
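1,000 cells/well; 4 h culture; + compound; + HCVcc-Cre (~0.5 moi); 44 h; luciferase substrate, RT 15 min; read 15 sec.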
Cycloheximide cs: counter-screen for Shiga toxin inhibitors: cycloheximide protein synthesis inhibition. max response, %. cell reporter, cycloheximide protein synthesis inhibition counterscreen. hit rate 12% among 300,000. AID 2314; in the data active = max response mostly above about 13%, no sharp cut-off; inactive = mostly below about 14%; note: read at 38.3 µM for the half of the compounds with a filed dose; 0% is about no effect
MARV entry inh: Marburg virus entry inhibition; Marburg virus pseudotyped entry inhibition, cell reporter; Potency, µM (series often up to 37.8 µM), without a hit: at the highest dose activity change, negative = inhibition, most hits filed as inhibitors; hit rate 1.8% among 300,000; AID 540276; calls by dose curve; tested in HEK293 cells; note: potency is the fitted concentration of half-maximal effect; % is set by controls: 0 for no effect and ±100 for the full control effect
Shiga inhibitor: Shiga toxin inhibition | Vero cells, Shiga toxin protein synthesis inhibition reporter | inhibition, % at 38.7 µM | hit rate 9.2% among 290,000 | AID 2315; in the data active = inhibition mostly above about 28%, no sharp cut-off; inactive = mostly below about 43%; note: 0% is about no effect
Starred values were filed as active, the others as inactive; ? = inconclusive; . = no result shown; [ ] = another dose, or the depositor's remark.

SMILES	LASV entry inh	FMDV antiviral	HCV inh	Cycloheximide cs	MARV entry inh	Shiga inhibitor
CS(=O)(=O)Nc1cccc(-c2cnc3ccccc3n2)c1	-55%[46.1 µM]	0%	-19%	37*	?	85*
O=C(Nc1ccc2c(c1)OCO2)N1CCOCC1	0%	26%	1%	36*	17%	66*
CCOC(=O)CC(SP1(=S)OCC2(CCCCC2)CO1)C(=O)OCC (stereo not drawn)	-24%	6%	32%	.	0%	.
NC(=O)C1CCN(C(=O)CSc2nc3c(c(-c4ccccc4)n2)CCCC3)CC1	1%	-5%	-4%	-2	5%	-11
CSc1cccc(NC(=S)N(CCN(C)C)C(C)c2ccccn2)c1 (stereo not drawn)	?	-2%	?	1	10µM*	-3
c1ccc2oc(CCc3nc4ccccc4o3)nc2c1	-11%	19%	1%	15*	?	20
N#Cc1ccc(CN2CCN(C(=O)c3cccc(S(=O)(=O)N4CCCCCC4)c3)CC2)cc1	-25%	?	?	.	-12%	.
Cn1c(=O)[nH]c(=O)c2c1nc(N1CCCCC1)n2C/C=N/Nc1ccc(C(=O)O)cc1	.	?	12%	62*	.	46
CCn1c(=O)c2c(nc3n2CCCN3CCc2ccc(OC)c(OC)c2)n(C)c1=O	-13%	?	-19%	6	-17%	3
CN(CC(=O)NCCCN1CCOCC1)S(=O)(=O)c1ccc(Br)cc1	7%	-3%	9%	-3	4%	-9
CN(C)C(=O)C(=O)c1c(-c2ccccc2)cc2ccccn12	8%	0%	9%	8	19%	11
O=C(Nc1ccc2c(c1)OCO2)N1CCN(c2ccccc2)CC1	.	7%	5%	10	.	21
COc1cc(C(=O)Nc2ccc3nc4n(c(=O)c3c2)CCCC4)ccc1Br	.	-9%	-19%	18	.	-4
CCc1nnc(NC(=O)c2c(C)nn(-c3ccccc3)c2Cl)s1	0%	-23%	9%	42*	13%	31
Cc1ccc(-c2noc(-c3ccc(N4CCC(C)CC4)c([N+](=O)[O-])c3)n2)cc1	-5%[46.1 µM]	0%	.	.	-2%[46.1 µM]	.
N#C/C(=C(/O)c1ccco1)c1nc2ccccc2s1	14%	33%	7%	38*	?	66*
Cc1noc(C)c1COc1cccc(C(=O)NCCc2c[nH]c3ccccc23)c1	10µM*	-18%	?	14	?	17
Cc1cccc(N2C(=O)CCC2=O)c1	16%	-22%	5%	-2	?	-7
COc1ccccc1C(=O)NC(=O)CSc1nc2nc(C)cc(C)n2n1	-17%	-2%	5%	.	-1%	.
Cc1ccc2nc(-c3ccc(O)c(O)c3)cn2c1	?	13µM*	-12%	-8	?	.
Cc1cc(C)c(OCC(=O)Nc2cccc(O)c2)cc1C	0%	-14%	13%	28*	0%	59*
CC(C)=CCc1c(O)ccc2c1OC(c1ccc(O)c(O)c1)CC2=O (stereo not drawn)	.	?	?	14*	.	4
COc1cc2sc(NC(=O)c3ccco3)nc2cc1Cl	.	68%	9%	45*	.	102*
NS(=O)(=O)c1ccc(NC(=O)Nc2ccc3c(c2)OCO3)cc1	10%	62%	-13%	41*	21%	96*
Cc1ccc(CSCC(=O)Nc2ccccc2)cc1	28%[46.1 µM]	24%	4%	32*	?	26*
SMILES	LASV entry inh	FMDV antiviral	HCV inh	Cycloheximide cs	MARV entry inh	Shiga inhibitor
Cn1c(N=NC(=O)c2ccccc2)c(O)c2ccccc21	?	-54%	4%	43*	?	33*
CC(Cc1ccccc1)C(=O)NCCO (stereo not drawn)	0%	6%	12%	-2	2%	-12
Cc1ccc(-n2c(C)nc3ccccc3c2=O)c(C)c1	.	-5%	?	-1	.	-4
Fc1ccc(CNc2nc(-c3ccco3)cc(C(F)(F)F)n2)cc1	-21%	-28%	?	2	9.2µM*	5
CCc1ccc(NCc2nc(-c3ccccc3)no2)cc1	-3%	30%	0%	31*	?	47*
COCCN(C(=O)Cn1nnc2ccccc21)C(C(=O)NC1CCCCC1)c1ccc(OC)cc1OC (stereo not drawn)	7%	46%	17%	4	-30%	-2
O=C(CCc1ccc(S(=O)(=O)N2CCOCC2)cc1)N/N=C/c1ccc(F)cc1F	?	15%	31%	4	?	0
